From the supplement of paper PMC13380429

Columns and labels:
[1] = tested on: Vero E6 infected with SARS-CoV-2; experiment: morphology score (similarity to uninfected cells); higher = more like uninfected cells; details: 24 h
[2] = tested on: Vero E6 infected with SARS-CoV-2; experiment: SARS-CoV-2 infection rate relative to infected DMSO; higher = more infection, active = 60 or less; details: 24 h

Row | Structure (SMILES) | morphology score [1] | SARS-CoV-2 infection rate [2]
1 | CCC[C@@H]1C[C@@H](C(=O)N[C@@H]([C@H]2O[C@H](SC)[C@H](O)[C@@H](O)[C@H]2O)[C@@H](C)O)N(C)C1 [lincomycin] (10 µM) | -0.111 | 105% (inactive)
2 | Cc1ccc(S(=O)(=O)/C=C/C#N)cc1 (0.833333 µM) | 0.173 | 112% (inactive)
3 | Nc1c(-c2cccc(C(F)(F)F)c2)nsc1C(=O)O [amflutizole] (10 µM) | 0.00564 | 108% (inactive)
4 | COc1ccc(CC2NCCc3cc(OC)c(OC)cc32)cc1OC (stereo not given) [tetrahydropapaverine] (10 µM) | -0.026 | 108% (inactive)
5 | C[N+](C)(C)NCCC(=O)O [meldonium] (10 µM) | 0.253 | 88.5% (inactive)
6 | N#Cc1ccc(N2N=C3c4ccc(C(=O)O)cc4CC[C@@H]3[C@@H]2C2CCCC2)cc1Cl (10 µM) | -0.174 | 108% (inactive)
7 | OC[C@H]1O[C@@H](Oc2cc3c(O)cc(O)cc3[o+]c2-c2ccc(O)c(O)c2)[C@H](O)[C@@H](O)[C@@H]1O [kuromanin] (10 µM) | -0.129 | 110% (inactive)
8 | COC(=O)C[C@](O)(CCCC(C)(C)O)C(=O)O[C@@H]1C(OC)=C[C@]23CCCN2CCc2cc4c(cc2[C@H]13)OCO4 [homoharringtonine] (10 µM) | 0.837 | 23% (active)
9 | CNC[C@H](O)c1cccc(O)c1 [phenylephrine] (10 µM) | -0.0115 | 110% (inactive)
10 | Cc1ccnc(NS(=O)(=O)c2ccc(N)cc2)n1 [sulfamerazine] (10 µM) | 0.0324 | 108% (inactive)
